Holding throughout (conditions): concentration: 1 μM, replicates: in singlicate; n = 1
For assay [1], the system named is SGK2.
The test system of assay [2] is SGK3.
The subject of assay [3] is SGK.
The test system of assay [4] is SIK2.
Assay [5] concerns SIK.
Assay [6] has as its system SLK.
The test system of assay [7] is T1, SNARK.
T1 construct: gene NUAK2

For assay [8], the system named is SNRK.
Assay [9] relates to SRC.
Assay [10] deals with SRMS.
The test system of assay [11] is SRPK1.
Assay [12] relates to SRPK2.
For assay [13], the system named is SRPK3.
For assay [14], the system named is STK16.
In assay [15] the test system is STK33.
Assay [16] relates to STK35.
Assay [17] has as its system STK36.
Assay [18] relates to STK39.
Assay [19] has as its system SYK.
The test system of assay [20] is SgK110.
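Note: KINOMEscan kinase panel screen.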

`Cc1cccc(-c2cc(-c3c[nH]nc3-c3ccccn3)ccn2)c1` [GW679395]: the “%Inh” value in assay [1] was determined as 6%; in assay [2] it was 0%; in [3], 0%; in assay [4], 0%; in assay [5] it was 0%; in assay [6] it was 0%. The “%Inh” value in assay [7] is reported as 0%; in assay [8] it was 0%; in [9], 53%; in assay [10], 0%; in assay [11], 3%; in assay [12], 0%. Further, the “%Inh” value in assay [13] is 0%; in [14] it was 21%; in assay [15] it was 0%; in assay [16], 0%; in assay [17], 64%; in [18], 30%. Further, the results for the “%Inh” value in assay [19] and in assay [20] were 16% and 64%, respectively.

Regarding `Cc1nnc(-c2ccc(C)c(-c3ccc(C(=O)O)cc3)c2)o1` [GW608005], the “%Inh” value in assay [1], in assay [2], in [3], in assay [4], in assay [5] and in assay [6] was 0% throughout. Also, the “%Inh” value in assay [7] is 5%; in assay [8] it was 0%; in assay [9], 0%; in assay [10] it was 0%; in assay [11], 35%; in assay [12], 0%. The “%Inh” value in [13] was 7%; in [14], 0%; in [15], 0%; in assay [16], 0%; in assay [17], 0%; in assay [18], 1%. For the same compound, the “%Inh” value in assay [19] and in assay [20] was 0% throughout.

In the case of `Cc1nnc(-c2ccc3ncn(-c4ccc(S(C)=O)cc4)c3c2)o1` (centres unmarked), the “%Inh” value in assay [1] is 0%; in assay [2], 0%; in assay [3] it was 0%; in assay [4], 13%; in assay [5], 20%; in assay [6], 14%. The “%Inh” value in assay [7] was 0%; in [8] it was 0%; in [9] it was 5%; in [10], 0%; in [11] it was 0%; in assay [12], 0%. Also, the “%Inh” value in assay [13] is listed as 0%; in [14], 29%; in [15] it was 0%; in assay [16] it was 0%; in assay [17] it was 22%; in assay [18], 0%. For the same compound, the figures for the “%Inh” value in assay [19] and in assay [20] were 0% and 2%, respectively.

On to `FC(F)(F)c1ccc(-c2ncn(CCCN3CCOCC3)c2-c2ccncc2)cc1` [SB-217780], for which the “%Inh” value in [1] was 25%; in assay [2], 0%; in [3] it was 5%; in assay [4], 0%; in assay [5], 0%; in assay [6] it was 0%. Also, the “%Inh” value in assay [7] was 0%; in assay [8], 18%; in assay [9], 0%; in assay [10], 0%; in assay [11], 0%; in assay [12] it was 6%. Also, the “%Inh” value worked out at 6% in [13]; 9% in assay [14]; 0% in assay [15]; 0% in assay [16]; 10% in assay [17]; 19% in [18]. Further, the “%Inh” value in assay [19] and in assay [20] was 0% throughout.

Regarding `COc1cc(Nc2nccc(N3CCC(NC(=O)C(C)c4ccc(Cl)cc4)C3)n2)cc(OC)c1OC` (centres unmarked) [GSK1379757], the “%Inh” value in [1] turned out to be 0%; in assay [2], 0%; in assay [3], 0%; in assay [4], 0%; in assay [5] it was 1%; in assay [6] it was 1%. Besides, the “%Inh” value in assay [7] worked out at 19%; in [8], 0%; in assay [9] it was 13%; in [10], 0%; in assay [11], 26%; in [12] it was 3%. Besides, the “%Inh” value stood at 52% in [13]; 39% in [14]; 0% in assay [15]; 0% in [16]; 0% in [17]; 0% in [18]. For the same compound, the “%Inh” value in assay [19] was found to be 20%; in assay [20], 0%.

Consider `CN1C(=O)C(Nc2cc(Cl)c(O)c(Cl)c2)=C(c2ccc(Cl)cc2)C1=O` [SB-404321], for which the “%Inh” value in assay [1], in assay [2], in assay [3], in assay [4], in [5] and in assay [6] was 0% in each case. For the same compound, the “%Inh” value in assay [7], in [8], in assay [9], in assay [10], in [11] and in [12] was 0% in each case. Moreover, the “%Inh” value in [13] is 96.2%; in [14], 0%; in assay [15] it was 0%; in assay [16] it was 0%; in [17], 19%; in assay [18], 0%. The “%Inh” value in assay [19] and in assay [20] was 0% each time.

On to `O=C(Nc1n[nH]c2cc(-c3ccccc3F)ccc12)C1CC1` [SB-733371], for which the “%Inh” value in assay [1] stood at 11%; in assay [2] it was 12%; in assay [3], 5%; in assay [4], 5%; in assay [5] it was 0%; in assay [6] it was 1%. For the same compound, the “%Inh” value is listed as 1% in assay [7]; 0% in assay [8]; 0% in assay [9]; 14% in [10]; 10% in [11]; 0% in assay [12]. Further, the “%Inh” value in assay [13] turned out to be 38%; in assay [14] it was 0%; in [15], 0%; in assay [16] it was 11%; in assay [17], 0%; in assay [18], 2%. Further, the “%Inh” value in assay [19] is 17%; in [20], 0%.

For `Cc1ccc(-c2ccc3c(ccc4sc5c(c43)NC[C@@H](C)N=C5N(C)C)n2)cn1`, the “%Inh” value in [1] is given as 0%; in [2], 0%; in [3], 0%; in assay [4] it was 0%; in assay [5], 3%; in assay [6] it was 0%. Also, the “%Inh” value was found to be 0% in assay [7]; 0% in assay [8]; 0% in assay [9]; 0% in assay [10]; 0% in assay [11]; 6% in assay [12]. For the same compound, the “%Inh” value in [13] came out at 25%; in assay [14] it was 0%; in assay [15], 0%; in assay [16], 0%; in assay [17], 0%; in [18] it was 0%. In addition, the “%Inh” value in assay [19] is 0%; in assay [20], 14%.

With `COc1cc2ncn(-c3cc(OCc4ccc(S(C)(=O)=O)cc4)c(C(N)=O)s3)c2cc1OC` [GW869979], the “%Inh” value in [1] was 24%; in assay [2], 5%; in assay [3] it was 40%; in [4], 0%; in [5] it was 0%; in [6] it was 29%. Also, the “%Inh” value in assay [7] is given as 15%; in [8], 2%; in assay [9] it was 11%; in assay [10], 14%; in assay [11], 25%; in [12], 0%. Also, the “%Inh” value in assay [13] was 13%; in [14] it was 2%; in assay [15], 27%; in assay [16], 0%; in [17], 0%; in [18] it was 0%. Also, the “%Inh” value in assay [19] and in assay [20] was 0% in each case.

For `CCc1nc(-c2cccc(C)c2)c(-c2ccncc2)s1`, the “%Inh” value amounted to 0% in assay [1]; 0% in [2]; 0% in [3]; 4% in [4]; 2% in assay [5]; 26% in assay [6]. In addition, the “%Inh” value came out at 0% in assay [7]; 9% in [8]; 0% in assay [9]; 0% in [10]; 0% in assay [11]; 0% in assay [12]. Also, the “%Inh” value in [13] is given as 15%; in assay [14], 23%; in assay [15], 0%; in assay [16], 0%; in [17] it was 15%; in assay [18] it was 0%. For the same compound, the “%Inh” value in [19] stood at 23%; in assay [20] it was 0%.

The record behind these values is publication PMC5540273 (PLoS ONE, 2017).
